# Only some compounds are listed: those with a hit (about 2.8% of all), similar ones and a draw of the others.
# TRPM1 prom inh = reduces MITF-dependent TRPM1 promoter luciferase signal; SK-MEL-5 TRPM1 promoter luciferase, 24 h; inhibition, % at 12.5 µM; actives 0.83% (n = 330,000);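 active = mean inhibition across replicates of 60% or more, whatever share of single replicates reaches that level; inconclusive = some that reach 60%, reason not given; inactive = mean inhibition across replicates below 60%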
# Shn3 3UTR inh = Schnurri-3 reporter inhibition in Clone20 osteoblasts; Clone20 osteoblast Shn3 3'UTR firefly luciferase, 24 h; inhibition, % at 12.5 µM; actives 0.52% (n = 360,000); AID 588674;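 active = mean inhibition of at least 75% with every replicate also reaching 75%; inconclusive = mean inhibition at least 75% but some replicate below; inactive = mean inhibition below 75%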;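 also: 0% = median of neutral control wells and 100% = pilot-screen positive control compound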
# EBV LMP1 NFkB = reduces LMP1-driven NF-kappaB luciferase signal | AID 504558 | inhibition, % at 12.5 µM | LMP1-induced NF-kappaB luciferase reporter cells, luminescence | actives 0.69% (n = 350,000); in the data active = inhibition above about 41%; inconclusive = no clear call, values can overlap the other calls;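 also: 0% = neutral control wells and 100% = reference inhibitor control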
# PAX8 reporter = inhibitors of PAX8 transcriptional activity in RMG-I cells; inhibition, % at 12.6 µM; actives 1.2% (n = 360,000); RMG-I TPO-luciferase reporter, SteadyGlo, 24 h;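 active = mean replicate inhibition at least 60% with every replicate also reaching 60%; inconclusive = only one of the two criteria is met; inactive = mean below 60% and not all replicates reaching 60%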;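 also: luciferase light reporting Pax8 driven TPO promoter activity; plate controls were median of neutral control wells for no effect and mitoxantrone controls for full effect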
# HIF-2a inh = HIF-2a inhibition; 786-0 RCC cells HIF-2a reporter, luciferase luminescence, overnight; inhibition, % at 18.8 µM; actives 0.72% (n = 360,000);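 active = inhibition of the luminescence signal of 40% or more relative to plate controls, in a single-dose primary screen at 18.75 µM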
# Peg3 promoter = inhibitors of Peg3 promoter; HeLa PEG-Prom luciferase reporter, luminescence, overnight; inhibition, % at 20 µM; actives 1.7% (n = 360,000);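 active = inhibition of at least 50% at 20 µM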
# The depositor's hits bear a star; ? = inconclusive; · = no result shown; ! = a repeat was not active.
SMILES,TRPM1 prom inh,Shn3 3UTR inh,EBV LMP1 NFkB,PAX8 reporter,HIF-2a inh,Peg3 promoter
CC1(C)C=Cc2c(c3c(c4c(=O)c(-c5ccc(O)cc5)coc24)OC(C)(C)CC3)O1,7,-17,-13,·,-27,63*
C=C1CCC2C(C)(C(=O)O)CCCC2(C)C1CCC(CO)CCO (centres undefined),·,3,·,·,-1,107*
COc1cccc(S(=O)(=O)N2C[C@@H]3N[C@H](C2)C3c2ccc(/C=C/c3ccccc3)cc2)c1 (some centres undefined),·,·,·,92*!,·,·
C[C@@H]1CN([C@H](C)CO)C(=O)Cc2cc(NS(=O)(=O)c3ccccc3)ccc2O[C@@H]1CN(C)S(=O)(=O)c1ccc(Cl)cc1,·,·,·,104*,·,·
O=C(Nc1nc2ccc(F)cc2s1)c1ccccn1,·,·,·,75*,·,·
COc1ccccc1NC(=O)N1CCCCN2[C@H](CO)[C@H](c3ccc(-c4cccc(C)c4)cc3)[C@H]2C1,·,·,·,104*,·,·
Cc1nc(Nc2ccc(F)cc2)nc(Nc2ccc(F)cc2)c1[N+](=O)[O-],15,-2,-5,15,18,15
O=C(Nc1ccc(N2CCCCC2)c(S(=O)(=O)Nc2ccccc2Cl)c1)c1cccnc1,12,60,0,-3,18,20
CN(C)CCCNC(=O)C[C@H]1C=C[C@@H](NC(=O)c2ccccc2F)[C@H](CO)O1,·,·,·,14,·,·
COc1cccc(CN(C)C(=O)c2cccc(S(=O)(=O)N3CCN(c4ccccc4)CC3)c2)c1,·,85*,-8,-9,11,26
Cc1ccc(-c2c[n+](Cc3cccc(Cl)c3)c3n2CCC3)cc1,67*,47,6,58,10,24
CCOC(=O)C1CCN(S(=O)(=O)Cc2ccccc2)C1=O (centres undefined),-1,-3,43*,·,9,2
C[C@H](CO)N1C[C@H](C)[C@H](CN(C)C(=O)Nc2cccc3ccccc23)Oc2ncccc2C1=O,·,·,·,4,·,·
CC(=O)N1CCN(c2ccc(S(=O)(=O)N3CCCCC3)cc2[N+](=O)[O-])CC1,-6,17,9,1,7,5
Cc1noc(C)c1NC(=O)Nc1cccc2c1O[C@H](CN(C)C(=O)Nc1ccc3c(c1)OCO3)[C@H](C)CN([C@H](C)CO)C2=O,·,·,·,-2,·,·
O=C(NCc1ccccc1)[C@H]1[C@H](CO)[C@H]2Cn3c(cccc3=O)[C@@H]1N2Cc1cccnc1,·,·,·,-2,·,·
O=C(C[C@H]1C=C[C@@H](NC(=O)Nc2ccc3c(c2)OCO3)[C@H](CO)O1)NCc1ccc2c(c1)OCO2,·,·,·,-14,·,·
C=CCn1c(SCc2ccc(C(=O)Nc3nccs3)cc2)nnc1-c1ccc(C)c(Cl)c1,19,75,6,34,-46,52*
COc1ccc(-c2ccc3c(c2)[C@@H]2[C@@H](CCN2S(=O)(=O)c2ccc(F)cc2)[C@H](CO)N3C)cc1,·,·,·,62*,·,·
CCC/C(C)=N/NC(=O)c1ccccc1O,6,-19,-2,20,-1,11
CC(C)NC(=O)N[C@@H]1CC[C@@H](CCNC(=O)C2CCCC2)O[C@@H]1CO,·,·,·,0,·,·
COCC(=O)Nc1ccc2c(c1)C(=O)N(C)[C@@H]1CC[C@@H](CC(=O)OC)O[C@@H]1CO2,·,·,·,12,·,·
O=C(Nc1ccc2c(c1)[C@@H]1C[C@@H](CC(=O)N3CCCCC3)O[C@@H](CO)[C@@H]1O2)c1ccc2c(c1)OCO2,·,·,·,3,·,·
C/C=C/c1ccc([C@H]2[C@@H](CO)N(Cc3ccccn3)[C@H]2CNC(C)=O)cc1,·,·,·,2,·,·
CCCCC(=O)NC(c1ccc(C(C)C)cc1)c1ccc2cccnc2c1O (centres undefined),70*,83,50*,85*,13,53*
SMILES,TRPM1 prom inh,Shn3 3UTR inh,EBV LMP1 NFkB,PAX8 reporter,HIF-2a inh,Peg3 promoter
CN1c2ccc(Br)cc2[C@H]2[C@H](CCN2C(=O)C2CC2)[C@H]1CO,·,·,·,-13,·,·
COc1ccc(C(=O)CCN2CCCCCC2)cc1,2,-9,-2,·,9,-2
C[C@H]1CN([C@@H](C)CO)C(=O)c2cccc(NS(=O)(=O)c3ccc(F)cc3)c2O[C@H]1CN(C)Cc1ccc(C(=O)Nc2ccccc2N)cc1,·,·,·,-10,·,·
C[C@@H]1COC(=O)[C@H](NC(=O)OCC2c3ccccc3-c3ccccc32)C/C=C\C[C@@H](CC(=O)N(CCO)Cc2ccccc2)C(=O)N1,1,26,-6,·,13,-21
Cc1ccc(NC(=O)CCc2c(C)nn(-c3ccc(N4CCCCC4)nn3)c2C)cc1,-31,-26,-18,-68,-237,77*
COc1ccc([Si](C)(C)[C@@H]2[C@@H](CCO)O[C@]3(C(=O)N(Cc4ccc(N5CCOC5=O)cc4)c4ccccc43)[C@H]2C)cc1,·,·,·,97*,·,·
COc1cccc(C(=O)NCCCNc2nc3cc(C)cc(C)c3cc2C#N)c1,·,22,6,17,8,66*
O=C(CCC(=O)OCC(F)(F)C(F)F)Nc1ccc(F)cc1F,2,-5,-2,10,20,12
NC(Cc1ccc(C(F)(F)F)cc1)c1csc(Nc2ccccn2)n1 (centres undefined),·,13,·,13,1,105*
CO[C@H]1CN(C)C(=O)c2cc(NC(=O)CC(F)(F)F)ccc2OC[C@@H](C)N(C(=O)C2CCOCC2)C[C@H]1C,·,·,·,-19,·,·
O=C(N[C@@H]1CC[C@H](CCn2cc(C3(O)CCCC3)nn2)O[C@H]1CO)C1CC1,·,·,·,6,·,·
CCN(CC)S(=O)(=O)c1ccc(-c2nnc(SCC(=O)N3CCc4ccccc43)o2)cc1,24,41,-41,·,-8,52*
COc1ccc(/C(C)=N/NC(=O)c2nnn(-c3nonc3N)c2CN(C)c2ccccc2)cc1,-6,-4,·,3,2,14
Cc1ccc(/C=N/NC(=O)c2ccncc2)o1,-6,-14,-8,84*,15,-2
C[C@H](CO)N1C[C@H](C)[C@H](CN(C)Cc2ccncc2)Oc2c(NS(=O)(=O)c3ccc(F)cc3)cccc2C1=O,·,·,·,6,·,·
CCCOc1ccccc1C1CC(=O)Nc2cc3c(cc21)OCCO3 (centres undefined),37,87*,4,·,31,7
Cc1ccc(S(=O)(=O)Nc2ccc3c(c2)C(=O)N([C@H](C)CO)C[C@H](C)[C@H](CN(C)C(=O)c2ccccc2)OCCCC[C@H](C)O3)cc1,·,·,·,96*,·,·
CCC/C=C/c1ccc(CN2C(CC(C)C)C(=O)N(Cc3cn(CCC4OCCCO4)nn3)CCS2(=O)=O)cc1 (centres undefined),·,-13,6,30,-10,39
COc1cc(C2C3=C(COC3=O)Oc3cc4c(cc32)OCO4)cc(OC)c1OC (centres undefined),37,8,-5,69*,18,-32
Cc1ccc(S(=O)(=O)N2C[C@@H](O)COC[C@@H]3O[C@@H](CC(=O)NCC4CCCCC4)CC[C@H]32)cc1,·,·,·,21,·,·
Cc1ccccc1Nc1cc2ccccc2c(=O)[nH]1,69*,16,6,·,-7,-16
COc1cccc(Nc2nc(C(N)CO)cs2)n1 (centres undefined),·,-46,·,7,9,6
COc1ccc(NC(=O)C(Sc2nnc(-c3ccncc3)n2-c2ccccc2C)c2ccccc2)cc1Cl (centres undefined),4,-10,-3,115*,8,11
Fc1ccc(NC(=S)NN=Cc2ccccc2Cl)cc1,-7,-14,-7,4,-138,-187
